Molecules are shown by their SMILES. Records with an inconclusive call do not appear. Values without a mark were called inactive. The call rests on the fitted dose curve.
On the % scale 0 is the no-effect control and ±100 the full control effect.

Sequence of 5-hydroxytryptamine receptor 2A (Homo sapiens) (P28223 whole entry, looked up): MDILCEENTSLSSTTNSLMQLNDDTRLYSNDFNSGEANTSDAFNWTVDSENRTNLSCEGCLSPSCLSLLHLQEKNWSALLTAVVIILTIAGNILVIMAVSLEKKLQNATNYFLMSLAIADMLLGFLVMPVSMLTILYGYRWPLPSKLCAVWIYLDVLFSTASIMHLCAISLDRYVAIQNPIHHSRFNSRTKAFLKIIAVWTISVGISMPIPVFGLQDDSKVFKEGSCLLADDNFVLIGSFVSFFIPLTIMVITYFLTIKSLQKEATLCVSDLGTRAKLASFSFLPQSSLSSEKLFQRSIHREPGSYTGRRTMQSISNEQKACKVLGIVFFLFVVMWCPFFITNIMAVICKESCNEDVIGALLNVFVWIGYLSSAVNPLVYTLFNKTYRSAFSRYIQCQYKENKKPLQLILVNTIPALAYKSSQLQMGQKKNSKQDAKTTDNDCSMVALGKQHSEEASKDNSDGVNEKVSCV

For this assay, the target named is 5-hydroxytryptamine receptor 2A (Homo sapiens) (UniProt P28223). Description: 5-hydroxytryptamine receptor 2A (HTR2A) small molecule antagonists, cell-based qHTS assay (AID 1963586). Further: nearly all actives have a fitted effect of over 45% in size. The settings on record: HTR2A-CHO cells, DOI-induced calcium flux, fluorescence; series mostly up to 61.5 µM; activity, negative = inhibition: at the top concentration. The text has this:
National Center for Advancing Translational Sciences [NCATS]
Division of Preclinical Innovation [DPI]
U.S. Environmental Protection Agency [EPA]
National Institutes of Environmental Health Sciences [NIEHS]
National Toxicology Program [NTP]
U.S. Food and Drug Administration [FDA]
The HTR2A receptor is a subtype of the 5-HT2 receptor that belongs to the serotonin receptor family and is a G protein-coupled receptor (GPCR). The HTR2A-CHO cell line stably expressing human 5-hydroxytryptamine receptor 2A (HTR2A) can be used for screening antagonists of interactions between 5-HT2 and its ligands. The HTR2A-CHO calcium flux assay is a homogeneous fluorescence-based assay for detecting the intracellular calcium level using FDSS kinetic plate reader system.
Tox21 Assay Protocol Summary:
HTR2A-CHO cells were dispensed at 2000 cells/3uL/well in 1536-well black-clear bottom plates using a Multidrop Dispenser. After the assay plates were incubated at a 37 C/5% CO2 incubator for 18 h, 3 uL of Dye Loading Buffer was transferred to the assay plate by a Flying Reagent Dispenser. The assay plates were incubated at 37 C for 1h. For antagonist mode, 23 nL of compounds dissolved in DMSO, positive controls or DMSO only was transferred to the assay plate by a pin tool. After 5 min incubation at room temperature, 1.5 uL of 4-Iodo-2,5-dimethoxy-alpha-methylbenzeneethanamine hydrochloride (DOI) at 4nM was added to each well. The fluorescence intensity in the plates was measured using FDSS 7000EX kinetic plate reader for 3 min at 1 sec intervals.
(In general: qHTS replaces the single test concentration by a dilution series.)
For the compound `OC[C@@H](O)C(O)[C@@H](O)CO` (stereo not given in full), the “activity, negative = inhibition” value was 10.5%. On to `S=c1[nH][nH]c(=S)s1`, for which the “activity, negative = inhibition” value was -37.7%.

With `CC(C)Cc1nccs1`, the “activity, negative = inhibition” value was 36.3%. In the case of `CCC1(C)NC(=O)NC1=O` (stereo not given) it was 1.04%; in that of `CC/C=C(\C)C=O`, 11.5%. `NNc1nc(-c2ccc([N+](=O)[O-])cc2)cs1`: the “activity, negative = inhibition” value is 3.73%. In the case of `CCCCCC(=O)OCC` it was -1.49%; in that of `CCO[Si](C)(CCCOCC1CO1)OCC` (stereo not given), 8.46%. In the case of `O=C(O)CP(=O)(O)O` it was -3.45% [at 28.5 µM]; in that of `O=C(O)c1c(Cl)cccc1Cl`, 5.29%; in that of `Nc1ccc(NC(=O)c2ccc(N)cc2)cc1`, -2.89%.

With `COCCOCC(OC)OC`, the “activity, negative = inhibition” value is 2.63% [at 28.5 µM]. In the case of `Cc1cc(-c2ccccc2)nnc1NCCN1CCOCC1` it was -3.48% [at 28.5 µM]; in that of `CC(C(=O)O)c1ccc(C(=O)c2ccccc2)s1` (stereo not given), -23.2% [at 28.5 µM]; in that of `O=CC(=O)c1ccccc1`, -2.49%. As to `C=C(C)c1cccc(C(C)(C)N=C=O)c1`, the “activity, negative = inhibition” value was 1.57%. With `CCCCCCC(O)CCOC(C)=O` (stereo not given), the “activity, negative = inhibition” value is 5% [at 159 µM].

With `O=C1c2ccccc2C(=O)N1CCl`, the “activity, negative = inhibition” value is -20.5%. The result for `O=Cc1ccccc1[N+](=O)[O-]` reads -10.5%; that for `CN1CCN(c2c(F)cc3c(=O)c(C(=O)O)cn4c3c2SCC4)CC1`, -18.5% [at 28.5 µM]. The result for `O=C1CCCCCCCCCCCCCC1` reads 0.236%; that for `Cn1c(=O)cc(Oc2ccc(F)cc2F)c2cnc(NCC(C)(C)O)nc21`, 11.4%. Consider `Cc1cccc(C(=O)O)c1[N+](=O)[O-]`, for which the “activity, negative = inhibition” value was -1.95%. As to `CC(C)=CCC/C(C)=C/CC/C(C)=C/C(=O)OCC(=O)[C@@]1(O)CC[C@H]2[C@@H]3CCC4=CC(=O)C=C[C@]4(C)[C@H]3[C@@H](O)C[C@@]21C`, the “activity, negative = inhibition” value is 98.1% [at 28.5 µM].

As to `Nc1cc(C(=O)O)ccc1Cl`, the “activity, negative = inhibition” value was 3.69%. The result for `C=CC(C)(CCC=C(C)C)OC(=O)C(C)C` (stereo not given) reads -7.72%. Consider `CCCCOC(=O)C(C)O` (stereo not given), for which the “activity, negative = inhibition” value was -12%. On to `Cc1cccc(C)c1C`, for which the “activity, negative = inhibition” value was -6.26%. Regarding `CC(C)=CCC/C(C)=C\C#N`, the “activity, negative = inhibition” value is 4.96%. In the case of `COc1cc(C(=O)NCCCCCC(=O)O)cc(OC)c1OC` it was -3.89% [at 28.5 µM]. In the case of `O=CN1CCCCC1` it was -1.27%; in that of `CC1=C2[C@H](/C=C(\C)C(=O)O)CC[C@@H](C)[C@H]2CC1`, 7.86%. The result for `CCCCN(C)C` reads 21.7%; that for `CC(Cl)C(Cl)Cl` (stereo not given), -14.6%.

Regarding `CCCCOCCOC(=O)COc1ccc(Cl)cc1Cl`, the “activity, negative = inhibition” value is -16.4%. As to `CCC(C)(CCCC(C)C)OC(C)=O` (stereo not given), the “activity, negative = inhibition” value is -0.097%. For `c1ccc(SSc2ccccc2)cc1`, the “activity, negative = inhibition” value is 21.3%.

For `CC(C)COC(=O)COc1cc(Cl)c(Cl)cc1Cl`, the “activity, negative = inhibition” value was 3.18%. As for `CC(C)SCc1ccco1`, the “activity, negative = inhibition” value was 11.7% [at 28.5 µM]. Regarding `CC(C)=CCC1=C(O)c2ccccc2C(=O)C1=O`, the “activity, negative = inhibition” value was -19.2%.

Values taken from PubChem BioAssay (Tox21).
